Results taken from PubChem BioAssay.
Active and inactive are the calls of the source.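 Rule for the calls: active = membrane potential signal rise above negative control mean plus 3 SD in both duplicates, also active in the earlier TRPC4 screen; inactive = the rest.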

biological target: Short transient receptor potential channel 6 (Mus musculus) (UniProt Q61143); experiment: TRPC6 opening by TRPC4 activator hits – cell-based, HEK293, membrane potential dye, duplicate, selectivity assay for TRPC4 activator project, confirmation (AID 434950); details: HEK293 TRPC6, membrane potential fluorescence, at 10 µM; activation: stronger effect = higher value; outcome: activation;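 for activation: 0% = buffer only wells and 100% = acetylcholine maximal-effect wells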
Sequence (Q61143 whole entry, looked up): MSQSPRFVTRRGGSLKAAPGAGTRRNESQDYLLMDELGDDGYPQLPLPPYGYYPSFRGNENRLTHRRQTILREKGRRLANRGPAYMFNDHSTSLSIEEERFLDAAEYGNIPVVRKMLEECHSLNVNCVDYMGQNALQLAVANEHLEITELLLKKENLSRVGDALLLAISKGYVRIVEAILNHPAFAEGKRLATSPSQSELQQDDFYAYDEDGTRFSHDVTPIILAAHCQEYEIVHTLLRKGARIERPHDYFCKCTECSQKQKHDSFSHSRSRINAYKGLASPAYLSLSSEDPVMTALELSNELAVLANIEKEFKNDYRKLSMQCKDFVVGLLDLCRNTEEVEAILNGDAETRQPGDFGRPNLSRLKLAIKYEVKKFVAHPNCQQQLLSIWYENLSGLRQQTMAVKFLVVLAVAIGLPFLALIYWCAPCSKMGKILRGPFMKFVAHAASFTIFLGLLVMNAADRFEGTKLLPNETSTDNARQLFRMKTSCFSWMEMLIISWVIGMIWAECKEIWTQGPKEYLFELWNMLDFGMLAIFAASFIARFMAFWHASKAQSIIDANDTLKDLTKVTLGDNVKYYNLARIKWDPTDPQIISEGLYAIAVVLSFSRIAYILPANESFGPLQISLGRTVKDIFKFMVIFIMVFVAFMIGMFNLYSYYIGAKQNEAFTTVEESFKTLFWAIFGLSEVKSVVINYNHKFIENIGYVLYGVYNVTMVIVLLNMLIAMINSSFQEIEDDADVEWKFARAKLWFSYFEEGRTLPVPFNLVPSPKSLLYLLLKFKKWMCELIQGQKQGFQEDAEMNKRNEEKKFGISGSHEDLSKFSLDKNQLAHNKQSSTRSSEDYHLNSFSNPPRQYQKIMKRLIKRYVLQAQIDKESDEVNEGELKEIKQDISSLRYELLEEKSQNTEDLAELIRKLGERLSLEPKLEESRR

Compound	activation	outcome
CCCCN(CC)CCNC(=O)Cn1cc2c(n1)-c1c(oc(C(=O)N3CCCC3)c1C)CC2	34% (active)	–
Cc1ccc(NC(=S)NC2CC3CCC(C2)N3Cc2ccco2)c(C)c1 (configuration not stated)	–	inactive
COc1ccc(N2CCN(Cc3nc4ccccc4n3C)CC2)cc1	–	inactive
CCC(=O)NC(C)C(c1cccs1)N1CCN(c2ccccc2)CC1 (configuration not stated)	29% (active)	–
CC(=O)n1cc([C@H]2C=C(C(=O)NCc3ccccc3)O[C@@H](OCc3ccc(CO)cc3)C2)c2ccccc21	–	inactive
CCN1CCCC1CNC(=O)c1cc2c(OC)cccc2[nH]1 (configuration not stated)	36.5% (active)	–
COc1ccc(F)cc1CN1CCN(C(=O)CCC(=O)Nc2nnc(C(C)C)s2)CC1	41.5% (active)	–
CN(CCOc1ccc(Br)cc1)CC(O)c1ccccc1 (configuration not stated)	41.5% (active)	–
CCN1CCN(c2c(Cl)cccc2NC(=O)c2ccc([N+](=O)[O-])cc2)CC1	–	inactive
CCn1c(=O)c(C(=O)NNC(=O)c2ccccc2F)c(O)c2ccccc21	–	inactive
CN1C(CC(=O)Nc2ccc(Br)cc2)c2ccccc2CC1(C)C (configuration not stated)	28.5% (active)	–
COc1ccc(C(CNCC(O)COc2c(C)ccc(C)c2C)N(C)C)cc1 (configuration not stated)	79% (active)	–
COc1ccc(C(CNC(=O)C(Cc2ccccc2)NC(N)=O)N(C)C)cc1 (configuration not stated)	32% (active)	–
CCCN(CCC)CCNC(=O)CCC(=O)Nc1ccc2nc(N3CCOCC3)cc(C)c2c1	–	inactive
Fc1ccc(NC(=S)NCCc2ccccn2)cc1	–	inactive
Cc1noc(C)c1CCC(=O)NC1CCCN(Cc2ccc(CC(C)C)cc2)C1 (configuration not stated)	46% (active)	–
COc1ccc(C(CCNCc2ccc(N(C)C)cc2)c2ccccc2)cc1 (configuration not stated)	–	inactive
